Screens (PubChem)
This is a sample that favours compounds with a hit; in the whole collection about 8.3% have one here.
HCMV inh – blocks human cytomegalovirus replication; HFF cells, HCMV-luciferase reporter, 72 h; active compounds read low; hit rate 4.5% among 410,000; activity change, negative = inhibition, % at 57.5 µM; in the data active means activity change below about -60%; inconclusive means no clear call, values can overlap the other calls; inactive means above about -39%
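Steps: HFFs plated, 16 h 37C; compounds added; HCMV-luciferase added to MOI 1 PFU/cell; 72 h 37C; OneGlo reagent, 5 min room temperature; luminescence read, normalized to controls.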
Lassa entry inh – blocks Lassa virus binding to or entry into cells; Lassa virus pseudotype entry inhibition, cell reporter; hit rate 1.2% among 300,000; Potency, µM (series often up to 37.9 µM), hits mostly inhibitors; calls by dose curve; tested in HEK293 cells; further: nearly all actives have a fitted effect of over 50% in size
Giardia FBPA inh – inhibitors of Giardia lamblia fructose-1,6-bisphosphate aldolase | purified Giardia FBPA | Potency, µM (doses to about 59.6 µM), hits mostly inhibitors | hit rate 0.71% among 290,000 | AID 2451; further: nearly all actives have a fitted effect of over 55% in size
Target sequence (A8B2U2 whole entry, looked up): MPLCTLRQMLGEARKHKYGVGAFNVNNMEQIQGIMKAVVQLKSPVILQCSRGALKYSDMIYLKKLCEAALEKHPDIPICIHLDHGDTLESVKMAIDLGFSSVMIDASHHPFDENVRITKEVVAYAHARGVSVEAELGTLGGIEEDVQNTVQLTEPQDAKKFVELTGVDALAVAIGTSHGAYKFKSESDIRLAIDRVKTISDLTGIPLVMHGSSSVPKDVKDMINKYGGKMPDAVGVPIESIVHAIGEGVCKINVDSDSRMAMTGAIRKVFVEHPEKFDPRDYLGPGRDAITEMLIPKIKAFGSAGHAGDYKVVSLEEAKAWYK
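Giardia FBPA (40 nM reagent) was preincubated 10 min at RT with compound (up to 57.5 uM final), then substrate plus GAPDH/TPI/NAD/arsenate coupling system with diaphorase/resazurin was added; resorufin fluorescence (525/598 nm) was read after 20 min.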
HCV inh – blocks hepatitis C virus. Huh7.5.1 HCVcc-Cre infection, luciferase reporter, 44 h. Potency, µM (titrated, usually from 41.8 µM), usual class: inhibitors. hit rate 3.4% among 340,000
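Reporter virus HCVcc-Cre (~0.5 moi) infects cells exposed to compound; seeding density 1,000 cells/well with 4 h settling beforehand. Luminescence, 15 sec read, taken 44 h post-infection following a 15 min RT substrate incubation.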
MARV entry inh – Marburg virus entry inhibition | Marburg virus pseudotyped entry inhibition, cell reporter | Potency, µM (titrated, usually from 37.8 µM), usual class: inhibitors | hit rate 1.8% among 300,000; calls by dose curve; tested in HEK293 cells
FMDV inh – antivirals against foot and mouth disease virus; FMDV antiviral cell-based qHTS; Potency, µM (top dose mostly 57.9 µM), usual class: inhibitors; hit rate 1.2% among 410,000; AID 1159524; calls by dose curve; tested in HEK293T cells; further: read-out not given here; nearly all actives have a fitted effect of over 45% in size
Numbers stand for hits; 0 = inactive; ? = inconclusive; - = no result shown; [ ] = another dose, or the depositor's remark. Unless noted, the call rests on the fitted dose curve; in most records, active means well fitted curve in the direction sought with a large enough effect; inconclusive means small, poorly fitted or top-dose-only effect, or another doubt; inactive means no such curve, though single readings can be large; an effect the other way counts as inactive or inconclusive.

SMILES | HCMV inh | Lassa entry inh | Giardia FBPA inh | HCV inh | MARV entry inh | FMDV inh
COc1ccc(C2C=C(C)Nc3ncnn32)cc1 (stereo unspecified) | 0 | - | - | 0 | - | 0
O=C1CN(C(=O)c2ccc(S(=O)(=O)N3CCCCC3)cc2)C(c2ccc(F)cc2)c2cc(Cl)ccc2N1 (stereo unspecified) | 0 | ? | - | - | 8.9µM | ?
Oc1cccc(C(Nc2nccs2)c2ccc3cccnc3c2O)c1 (stereo unspecified) | -93 | ? | ? | ? | ? | 0
CCC(=O)Nc1nc(C)c(-c2csc(Nc3ccccn3)n2)s1 | 0 | ? | 0 | 11µM | ? | 0
CCN(Cc1ccccc1)S(=O)(=O)c1ccc(C(=O)N(CCCN(C)C)c2nc3cc4c(cc3s2)OCCO4)cc1 | 0 | ? | - | 11µM | ? | ?
Cn1c(NC(=O)C[n+]2cc(-c3ccc(Cl)cc3)n3c2CCC3)cc(=O)n(C)c1=O | -77 | 0 | 0 | 0 | 0 | 0
CN1CCN(c2ccccc2NC(=O)c2cccc(OCc3ccccc3)c2)CC1 | 0 | 0 | 0 | ? | ? | -
CC(=O)c1cc(C(=O)c2ccccc2)sc1Nc1ccccc1 | 0 | 0 | 0 | 12.6µM | 0 | 0
Oc1ccc(N=Nc2ccc3c(c2)OCCO3)c2ncccc12 | -103.0 | - | 0 | ? | - | 3.98µM
Cc1cc(Nc2cccc(F)c2)nc(N2CCOCC2)n1 | 0 | - | 0 | 3.55µM | - | 0
Cc1cccc(CCN2C(Nc3ccccc3)=NC[C@@H]2CC(C)C)c1 | ? | - | - | 2.8µM | - | ?
CN(C)c1ccc(C2CC(c3cccc(NS(C)(=O)=O)c3)=NN2C(=O)c2ccccc2)cc1 (stereo unspecified) | 0 | ? | 0 | 0 | ? | 0
Cc1cc(=O)n2c3c(c4c(cc13)c(CN(C)C)cc(=O)n4C)OC2 | -72.0 | 0 | - | ? | ? | 0
CN1CCc2cc(Cl)c(O)cc2C(c2ccccc2)C1 (stereo unspecified) | - | - | 0 | - | ? | -
Cc1ccc2c(c1)cc(CN(Cc1cccs1)C(=O)c1ccco1)c1nnnn12 | 0 | 16.4µM | 0 | ? | ? | 0
COc1ccc(/C=C(/C#N)c2nc(-c3ccc(Br)cc3)cs2)cc1 | 0 | ? | - | - | - | 0
O=C(Cn1cnc2onc(-c3ccc(F)cc3)c2c1=O)Nc1cccc(C(F)(F)F)c1 | 0 | 0 | - | - | - | ?
OC1(c2cccnc2)CCN(Cc2ccc3c(c2)CN(Cc2cccc(F)c2F)CCO3)CC1 | - | - | - | - | - | 0
O=C(CSc1nncn2c1cc1sccc12)Nc1ccc(Br)cc1F | ? | ? | - | - | - | 0
NS(=O)(=O)c1ccc(Nc2cc(-c3ccc(O)c(F)c3)[nH]n2)cc1 | - | 0 | - | - | - | -
O=C(C1CC1)N1CCc2cc(Br)cc(S(=O)(=O)Nc3ccc(F)c(F)c3)c21 | 0 | ? | - | - | ? | 0
CCc1ccc(NC(=O)CCn2cnc3ccccc3c2=O)cc1 | 0 | 0 | - | - | - | 0
O=C(NCC(c1cccs1)S(=O)(=O)c1cccs1)c1cccc(F)c1 (stereo unspecified) | 0 | 0 | - | - | - | 0
C=CCn1c(O)c(N=NC(=O)OCC)c2ccccc21 | -64.3 | 0 | 0 | 0 | 0 | 0
CC1=CC(c2ccc(Cl)cc2)n2ncnc2N1 (stereo unspecified) | ? | - | - | 0.89µM | - | 0
SMILES | HCMV inh | Lassa entry inh | Giardia FBPA inh | HCV inh | MARV entry inh | FMDV inh
Cc1ccc(NC(=O)Cn2c(=O)n(Cc3ccccc3)c(=O)c3c(C)c(C(=O)N(C)C)sc32)c(C)c1 | 0 | 0 | - | - | - | 0
CN(C)Cc1ccccc1-c1ccc2ncnc(N3CCOCC3)c2c1 | - | - | 0 | - | - | 0
CCCN(CCC)S(=O)(=O)c1ccc(C(=O)NCc2ccco2)cc1 | 0 | 0.79µM | 0 | 0 | 0 | 0
O=C(c1cnccn1)N1CCC2(CCCN(Cc3nccs3)C2)CC1 | - | - | 0 | - | - | 0
Cc1cccc2cc(C#N)c(NCCNC(=S)NCCCN3CCOCC3)nc12 | 0 | 0 | 0 | 11.2µM | ? | -
CC1C=CCC2C(=O)N(c3cccc(C(=O)NCCc4ccccc4)c3)C(=O)C12 (stereo unspecified) | -61.0 | - | 0 | 0 | - | 0
COc1ccccc1Nc1nc(-c2sc(N)nc2C)cs1 | 0 | - | 0 | 0 | - | 0
CCCOc1cccc(C(=O)N2CCCCC2CCN2CCCCC2)c1 (stereo unspecified) | ? | 0 | - | - | ? | 0
COc1ccc(N(C(=O)c2ccco2)C(C(=O)NC2CCCC2)c2ccccc2)cc1 (stereo unspecified) | 0 | ? | 0 | 0 | ? | 0
COc1ccc(/C=N/Nc2nncc3ccccc23)c(OC)c1 | 0 | ? | 0 | 0 | ? | 0
N=c1sccn1CC(=O)NCc1ccc(Cl)cc1Cl | 0 | 0 | 0 | 0 | 13µM | 0
Cc1ccc(C(=O)/C=C/Nc2cccc(O)c2)cc1 | 0 | ? | 0 | 0 | ? | -
Cc1cccc(N2C(N)=C(C#N)C(C#N)(C#N)C2c2ccccc2)c1 (stereo unspecified) | 0 | ? | 0 | 0 | 0 | 40µM
COc1cccc(NC(=O)C2CC(=O)N(c3ccc(Br)cc3)C2)c1 (stereo unspecified) | 0 | 0 | - | - | 0 | 0
CC(C)Nc1ccc(Nc2ccnc3cc4ccccc4cc23)cc1 | -100 | 6.3µM | 0 | ? | 5.2µM | 0
CCOC(=O)c1cnc(-c2ccccc2)nc1Oc1ccc(Cl)c(Cl)c1 | 0 | 0 | 0 | 0 | 0 | 0
COc1cccc(C(C(=O)NC(C)(C)C)N(CC(C)C)C(=O)CCC(=O)Nc2cc(C)on2)c1OC (stereo unspecified) | 0 | 0 | 0 | 0 | ? | 0
Cc1cccc(CSc2ncc(Cl)c(C(=O)Nc3nc4ccc(F)cc4s3)n2)c1 | 0 | 0 | - | - | 0 | 0
O=C1C(Nc2ccccc2)=C(NS(=O)(=O)c2ccccc2)C(=O)c2ccccc21 | ? | 0 | 0 | 0 | 0 | 0
CCc1ccc(S(=O)(=O)c2nnn(-c3ccc(F)cc3)c2N)cc1 | 0 | 0 | - | - | ? | 0
CC(C)Nc1nc(C#N)nc(Nc2ccccc2)n1 | - | - | 0 | - | - | -
